Values joined by “and” are separate entries in the source; they are usually repeats but may differ in a detail not shown here. Equal values may be shown once. Inconclusive results are not listed. A structure can be active in one record and inactive in another. Active and inactive are the calls of the source. Unless noted, calls come from the whole dose curve; as a rule, active = well fitted curve in the direction sought with a large enough effect in the repeat runs; inconclusive = weak or mixed curves; inactive = no such curve, though single readings can be large; an effect the other way counts as inactive or inconclusive.
What was measured:
[1] = qHTS assay to identify small molecule antagonists of the estrogen receptor alpha (ER-alpha) signaling pathway using the BG1 cell line in the presence of 0.1 nM 17-beta-estradiol - cell viability counter screen (AID 1259241); note: nearly all actives have a fitted effect of over 40% in size
Method in brief: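 VM7Luc4E2, 4,000 cells/well, phenol red-free medium + 10% charcoal-stripped FBS; 24 hr plating; cpd + 0.1 nM E2 final, 22 hr 37C/5% CO2; CellTiter-Fluor 30 min, fluorescence.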

[2] = qHTS assay to identify small molecule antagonists of the androgen receptor (AR) signaling pathway using the MDA cell line in the presence of 0.5 nM R1881 - cell viability counter screen (AID 1259242); note: nearly all actives have a fitted effect of over 45% in size; note: potency is the fitted concentration of half-maximal effect
Method in brief: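 Human breast carcinoma MDA-kb2 cells, cultured without CO2, receive compounds alongside 0.5 nM (final) R1881 agonist. After 16 hr at 37C, viability is taken as live-cell protease signal.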

[3] = target: Estrogen receptor (Homo sapiens) (UniProt P03372); experiment: qHTS assay to identify small molecule antagonists of the estrogen receptor alpha (ER-alpha) signaling pathway using the BG1 cell line in the presence of 0.1 nM 17-beta-estradiol (AID 1259244); note: nearly all actives have a fitted effect of over 50% in size; note: potency is the fitted concentration of half-maximal effect
Method in brief: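 Seeding of stripped-serum-adapted VM7Luc4E2 cells, 24 h attachment, compound transfer, then 0.1 nM final 17beta-estradiol; after 22 h incubation, ONE-Glo reagent and luminescence reading.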

[4] = qHTS assay to identify small molecule HDAC inhibitors (AID 1259364);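 note: wild-type HCT-116 cells with endogenous class I/II HDAC activity; top concentration of the series differs between compounds; nearly all actives have a fitted effect of over 45% in size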
Method in brief: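 After a 2 hr compound incubation (37C, 5% CO2), HCT-116 cells seeded at 1,500/well the day before received HDAC-Glo reagent; signal read as luminescence after 30 min at room temperature.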

[5] = qHTS assay to identify small molecule HDAC inhibitors - cell viability counter screen (AID 1259365); note: series mostly up to about 92 µM; nearly all actives have a fitted effect of over 50% in size
Method in brief: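 Luminescence from CellTiter-Glo, developed 30min at room temperature, reports viability of wild-type HCT-116 cells treated 2hr with compounds at 37 C and 5% CO2 after overnight plating.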

[6] = qHTS assay to identify small molecule agonists of the sonic hedgehog signaling (Shh) pathway - cell viability counter screen (AID 1259366); note: nearly all actives have a fitted effect of over 50% in size; note: potency is the fitted concentration of half-maximal effect
Method in brief: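 Cytotoxicity counter screen run in the same wells as the Shh reporter assay. NIH/3T3 cells carrying a Gli1 response element–driven luciferase were treated with DMSO-dissolved compounds for 24hr, and live-cell protease activity was measured with CellTiter-Fluor.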

[7] = qHTS assay to identify small molecule antagonists of the sonic hedgehog signaling (Shh) pathway - cell viability counter screen (AID 1259367); note: nearly all actives have a fitted effect of over 55% in size; note: potency is the fitted concentration of half-maximal effect
Method in brief: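 Conditioned medium drove Shh signaling in 3T3 Gli1-Luc cells exposed to compounds at 37C and 5% CO2. Viability was determined from CellTiter-Fluor fluorescence, with reagent incubated 1 hr after 23 hr of treatment.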

[8] = qHTS assay to identify small molecule agonists of the sonic hedgehog signaling (Shh) pathway (AID 1259368; calls by dose curve;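 note: NIH/3T3-derived 3T3Gli1-Luc cells carrying a stable Gli1-driven firefly luciferase reporter; series mostly up to about 92 µM; nearly all actives have a fitted effect of over 15% in size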)
Method in brief: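 Stable NIH/3T3 Gli1-Luc reporter clone; 24 hr cpd exposure after a 4 hr settling period; luminescence endpoint.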

[9] = qHTS assay to identify small molecule antagonists of the sonic hedgehog signaling (Shh) pathway (AID 1259369; calls by dose curve; note: nearly all actives have a fitted effect of over 45% in size; note: potency is the fitted concentration of half-maximal effect)
Method in brief: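 Gli1 transcriptional reporter (firefly Luc) in NIH/3T3 background, conditioned-medium activated. 24hr exposure, luminescence endpoint.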

[10] = target: Estrogen receptor beta (Homo sapiens) (UniProt Q92731); experiment: qHTS assay to identify small molecule agonists of the estrogen receptor beta (ER-beta) signaling pathway (AID 1259377; active = well fitted activation curve with a large enough effect in the signal ratio in the repeat runs, not every such curve was filed as active; the % refers to the signal ratio; note: potency is the fitted concentration of half-maximal effect)
Method in brief: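 HEK293T ER-beta-UAS-bla; 2% charcoal-stripped FBS; cells pre-incubated 6 hr, compound 16 hr, 37C/5% CO2; LiveBLAzer B/G FRET substrate 2 h RT; fluorescence intensity read.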

[11] = target: Estrogen receptor beta (Homo sapiens) (UniProt Q92731); experiment: qHTS assay to identify small molecule antagonists of the estrogen receptor beta (ER-beta) signaling pathway (AID 1259378; active = well fitted inhibition curve with a large enough effect in the signal ratio in the repeat runs, not every such curve was filed as active; the % refers to the signal ratio)
Method in brief: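 ER-beta-UAS-bla HEK293T (GripTite) cells in 2% charcoal-stripped FBS medium were preincubated 6 hr at 37C, dosed with compound, then stimulated with 1 nM E2 (final) for 16 hr; beta-lactamase reporter read by B/G FRET fluorescence after 2 hr substrate loading.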

[12] = qHTS assay to identify small molecule agonists of the androgen receptor (AR) signaling pathway in the presence of an antagonist - cell viability counter screen (AID 1259379); note: nearly all actives have a fitted effect of over 25% in size; note: potency is the fitted concentration of half-maximal effect
Method in brief: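 Counter screen for cell viability run in parallel with the AR agonist-mode luciferase assay. MDA-kb2 cells were co-treated with nilutamide (3.0uM final) and compounds, then incubated 16 hr at 37C, and CellTiter-Fluor fluorescence was measured.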

[13] = qHTS assay to identify small molecule agonists of the estrogen receptor beta (ER-beta) signaling pathway - cell viability counter screen (AID 1259380); note: nearly all actives have a fitted effect of over 30% in size; note: potency is the fitted concentration of half-maximal effect
Method in brief: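 In this qHTS counter screen, HEK293T cells carrying an ER-beta/UAS beta-lactamase reporter, grown in 2% charcoal-stripped FBS, received compound for 16 hr; ATP-based CellTiter-Glo luminescence was then read after 30 min at room temperature.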

[14] = qHTS assay to identify small molecule antagonists of the estrogen receptor beta (ER-beta) signaling pathway - cell viability counter screen (AID 1259382); note: nearly all actives have a fitted effect of over 55% in size; note: potency is the fitted concentration of half-maximal effect
Method in brief: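 HEK293T ER-beta-UAS-bla, 2% charcoal-stripped FBS; compounds + 1nM E2 16 hr 37C; CellTiter-Glo luminescence, 30 min RT.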

[15] = qHTS assay to identify small molecule agonists or antagonists of the thyroid stimulating hormone receptor (TSHR) signaling pathway - wild type cell line counter screen (AID 1259384; calls by dose curve)
Method in brief: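 Wild-type HEK293 cells were plated 18 h at 37 C/5% CO2, pin-dosed with compound plus Ro20-1724 medium, held 30 min at room temperature, then given cAMP-d2 and anti-cAMP-cryptate; fluorescence was read after 1 h. Fifteen concentrations, triplicate.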

[16] = target: Thyrotropin receptor (Homo sapiens) (UniProt P16473); experiment: qHTS assay to identify small molecule antagonists of the thyroid stimulating hormone receptor (TSHR) signaling pathway (AID 1259385; calls by dose curve; note: nearly all actives have a fitted effect of over 20% in size)
Method in brief: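 TSHR-HEK293 cells were plated and held 18 h at 37C/5% CO2, then given compound plus Ro20-1724 and stimulated with TSH at 1.5 ng/mL final. After 30 min at room temperature, cAMP was detected with cAMP-d2/anti-cAMP-cryptate (1 h) by fluorescence.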

[17] = qHTS assay to identify small molecule phospholipidosis (PLD) inducers (AID 1259344; active = well fitted curve in the direction sought with a large enough effect; an effect the other way counts as inactive or inconclusive)
Method in brief: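 After 4 h attachment on collagen I, HepG2 cells were dosed with compound alongside LipidTOX Red, kept 24 h at 37 C, fixed, and imaged for lamellar phospholipid pits.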

[18] = target: Estrogen receptor (Homo sapiens) (UniProt P03372); experiment: qHTS assay to identify small molecule agonists of the estrogen receptor alpha (ER-alpha) signaling pathway in the presence of an antagonist (AID 1259383; calls by dose curve; note: top concentration of the series differs between compounds; nearly all actives have a fitted effect of over 15% in size)
Method in brief: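 ER-alpha agonism measured under antagonist challenge: 10.0nM ICI-182,780 (final) plus compound, 15 concentrations, 22hr, VM7Luc4E2 ERE-luciferase cells. Read by luminescence.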

[19] = target: Androgen receptor (Homo sapiens) (UniProt P10275); experiment: qHTS assay to identify small molecule antagonists of the androgen receptor (AR) signaling pathway using the MDA cell line in the presence of 0.5 nM R1881 (AID 1259243); note: nearly all actives have a fitted effect of over 50% in size
Method in brief: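 Cells: MDA-kb2 (MMTV-luc). Stimulus: 0.5 nM R1881. Time: 16 hr, 37C, no CO2. Detection: ONE-Glo luminescence after 30 min at RT.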

[20] = target: Androgen receptor (Homo sapiens) (UniProt P10275); experiment: qHTS assay to identify small molecule agonists of the androgen receptor (AR) signaling pathway in the presence of an antagonist (AID 1259381; calls by dose curve; note: nearly all actives have a fitted effect of over 15% in size)
Method in brief: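 AR antagonist background: nilutamide 3.0uM final. Cell line: MDA-kb2, MMTV-driven luciferase, responsive to both AR and GR. Exposure 16hr, 37C, no CO2; ONE-Glo luminescence.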

Measured: Potency

Chain of Estrogen receptor (Homo sapiens) (P03372 whole entry, looked up): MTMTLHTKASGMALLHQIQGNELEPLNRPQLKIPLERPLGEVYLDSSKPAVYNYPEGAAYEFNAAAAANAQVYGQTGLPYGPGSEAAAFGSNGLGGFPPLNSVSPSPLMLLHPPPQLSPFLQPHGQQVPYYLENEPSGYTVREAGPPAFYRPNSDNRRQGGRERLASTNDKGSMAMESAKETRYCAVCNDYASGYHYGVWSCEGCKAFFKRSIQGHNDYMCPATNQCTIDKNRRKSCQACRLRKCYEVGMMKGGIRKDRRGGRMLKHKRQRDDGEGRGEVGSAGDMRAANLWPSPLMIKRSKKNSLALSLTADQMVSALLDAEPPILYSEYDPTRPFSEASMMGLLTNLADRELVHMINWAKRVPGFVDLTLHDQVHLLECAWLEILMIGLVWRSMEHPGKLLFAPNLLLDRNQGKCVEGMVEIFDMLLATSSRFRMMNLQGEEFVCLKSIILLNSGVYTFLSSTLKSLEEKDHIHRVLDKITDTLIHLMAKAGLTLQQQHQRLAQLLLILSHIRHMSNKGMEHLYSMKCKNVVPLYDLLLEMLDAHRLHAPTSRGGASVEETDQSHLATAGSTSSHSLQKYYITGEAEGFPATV
Chain of Thyrotropin receptor (Homo sapiens) (P16473 whole entry, looked up): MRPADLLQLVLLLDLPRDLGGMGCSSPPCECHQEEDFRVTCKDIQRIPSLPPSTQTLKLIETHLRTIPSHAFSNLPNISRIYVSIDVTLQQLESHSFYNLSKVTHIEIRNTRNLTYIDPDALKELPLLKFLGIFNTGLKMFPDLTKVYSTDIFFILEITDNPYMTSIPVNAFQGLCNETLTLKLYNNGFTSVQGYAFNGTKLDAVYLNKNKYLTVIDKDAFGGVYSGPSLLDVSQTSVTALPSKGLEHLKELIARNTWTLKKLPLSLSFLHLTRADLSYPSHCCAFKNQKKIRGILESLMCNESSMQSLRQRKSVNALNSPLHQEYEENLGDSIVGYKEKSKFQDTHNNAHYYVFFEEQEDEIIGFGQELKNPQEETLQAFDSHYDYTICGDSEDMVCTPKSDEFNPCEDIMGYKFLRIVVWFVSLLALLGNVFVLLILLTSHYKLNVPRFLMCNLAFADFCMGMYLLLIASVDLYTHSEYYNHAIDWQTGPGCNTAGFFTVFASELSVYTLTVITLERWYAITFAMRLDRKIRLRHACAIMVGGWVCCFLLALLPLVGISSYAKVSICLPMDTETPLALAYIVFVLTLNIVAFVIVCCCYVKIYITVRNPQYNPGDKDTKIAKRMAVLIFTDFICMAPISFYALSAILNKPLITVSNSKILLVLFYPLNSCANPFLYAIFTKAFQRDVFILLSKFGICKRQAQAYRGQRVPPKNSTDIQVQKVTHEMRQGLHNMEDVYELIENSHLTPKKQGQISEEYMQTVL
Chain of Estrogen receptor beta (Homo sapiens) (Q92731 whole entry, looked up): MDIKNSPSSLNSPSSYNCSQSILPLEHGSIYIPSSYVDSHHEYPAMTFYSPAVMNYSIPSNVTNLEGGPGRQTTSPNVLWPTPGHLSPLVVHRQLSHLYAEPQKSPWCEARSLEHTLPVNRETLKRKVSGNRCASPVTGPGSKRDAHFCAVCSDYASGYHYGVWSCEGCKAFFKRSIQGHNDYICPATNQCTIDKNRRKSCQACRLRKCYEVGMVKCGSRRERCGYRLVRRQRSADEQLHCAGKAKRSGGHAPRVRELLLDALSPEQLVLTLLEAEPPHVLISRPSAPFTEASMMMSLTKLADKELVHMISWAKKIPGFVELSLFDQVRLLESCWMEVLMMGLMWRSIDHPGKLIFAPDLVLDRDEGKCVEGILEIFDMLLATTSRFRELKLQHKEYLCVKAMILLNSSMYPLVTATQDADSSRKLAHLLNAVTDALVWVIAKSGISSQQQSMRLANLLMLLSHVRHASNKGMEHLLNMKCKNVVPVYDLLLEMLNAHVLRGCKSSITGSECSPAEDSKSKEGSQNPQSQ
Chain of Androgen receptor (Homo sapiens) (P10275 whole entry, looked up): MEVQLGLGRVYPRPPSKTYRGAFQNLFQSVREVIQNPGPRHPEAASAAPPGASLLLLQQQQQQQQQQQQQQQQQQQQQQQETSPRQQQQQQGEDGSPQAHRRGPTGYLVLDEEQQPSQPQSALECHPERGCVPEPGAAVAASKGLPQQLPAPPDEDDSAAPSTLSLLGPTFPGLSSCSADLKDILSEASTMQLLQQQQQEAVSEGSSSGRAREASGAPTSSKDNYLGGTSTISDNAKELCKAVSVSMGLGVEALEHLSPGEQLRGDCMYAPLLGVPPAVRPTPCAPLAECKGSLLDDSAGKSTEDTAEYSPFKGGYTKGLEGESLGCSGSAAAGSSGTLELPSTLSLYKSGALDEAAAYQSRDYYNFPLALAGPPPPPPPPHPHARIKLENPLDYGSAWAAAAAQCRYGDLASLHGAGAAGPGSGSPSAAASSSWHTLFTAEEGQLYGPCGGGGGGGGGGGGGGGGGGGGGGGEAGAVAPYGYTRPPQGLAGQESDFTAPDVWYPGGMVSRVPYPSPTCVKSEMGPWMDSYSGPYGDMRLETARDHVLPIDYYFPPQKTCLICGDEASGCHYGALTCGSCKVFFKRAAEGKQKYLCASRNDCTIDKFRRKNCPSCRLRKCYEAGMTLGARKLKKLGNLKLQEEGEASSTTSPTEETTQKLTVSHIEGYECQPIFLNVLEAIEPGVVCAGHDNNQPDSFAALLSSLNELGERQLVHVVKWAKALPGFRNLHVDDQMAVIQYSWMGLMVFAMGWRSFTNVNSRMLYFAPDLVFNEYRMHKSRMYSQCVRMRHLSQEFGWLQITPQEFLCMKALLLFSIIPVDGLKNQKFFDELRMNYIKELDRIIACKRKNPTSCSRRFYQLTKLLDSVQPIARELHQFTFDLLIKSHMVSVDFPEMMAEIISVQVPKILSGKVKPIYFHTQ

C/C(=N\NC(=O)Nc1cc(F)cc(F)c1)c1ncccc1C(=O)O
not listed: [17] | [18] | [19] | [20]
inactive: all other assays above

CCOC(=O)c1ncn2c1CN(C)C(=O)c1c(I)cccc1-2
not listed: [19] | [20]
inactive: all other assays above

CCOC(=O)CCl
not listed: [17] | [19] | [20]
inactive: all other assays above

O=C1C2CC=CCC2C(=O)N1SC(Cl)(Cl)Cl (centres undefined)
inactive and 30.1 µM (active): [13] | [14]
inactive and 2.69 µM (active): [9]
inactive and 26.9 µM (active): [3]
inactive and 13.5 µM (active): [6] | [7]
inactive and 16.9 µM (active): [2]
active: [10] 8.6 µM | [12] 30.1 µM
not listed: [18] | [19] | [20]
inactive: all other assays above

C[C@]12C=CC(=O)C=C1CC[C@@H]1[C@@H]2CC[C@@]2(C)[C@H]1CC[C@]2(C)O
not listed: [7] | [9] | [10] | [11] | [13] | [18] | [19] | [20]
inactive: all other assays above

COC[C@@H](NC(C)=O)C(=O)NCc1ccccc1
not listed: [3] | [17] | [18]
inactive: all other assays above

O=C1CC(=O)NC(=O)N1
not listed: [16] | [17] | [19] | [20]
inactive: all other assays above

NCCOS(=O)(=O)O
not listed: [13] | [17] | [19] | [20]
inactive: all other assays above

— PubChem BioAssay (Tox21)
